PubChem BioAssay AID624040 (The Scripps Research Institute Molecular Screening Center, 2012)
Screen size: about 360,000 compounds; about 2,100 (0.58%) were called active. This excerpt belongs to a sample that is enriched for actives. Values without a mark were called inactive.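 The calls were made as follows: active = inhibition above a per-plate cutoff, the mean of that plate's test compounds plus 3 SD (cut at about 27% in these data); inactive = the rest.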

Molecular target: Muscarinic acetylcholine receptor M5 (Homo sapiens) (UniProt P08912)
Test: human M5 muscarinic receptor antagonists, primary screen, CHO cells, Fluo-8 calcium fluorescence (AID 624040);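 also: 0% = acetylcholine EC80 with DMSO and 100% = DMSO without agonist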
Settings: CHO-hM5 cells, ACh EC80, at 3 µM, stronger effect = higher value

Muscarinic acetylcholine receptor M5 (Homo sapiens), sequence (P08912 whole entry, looked up): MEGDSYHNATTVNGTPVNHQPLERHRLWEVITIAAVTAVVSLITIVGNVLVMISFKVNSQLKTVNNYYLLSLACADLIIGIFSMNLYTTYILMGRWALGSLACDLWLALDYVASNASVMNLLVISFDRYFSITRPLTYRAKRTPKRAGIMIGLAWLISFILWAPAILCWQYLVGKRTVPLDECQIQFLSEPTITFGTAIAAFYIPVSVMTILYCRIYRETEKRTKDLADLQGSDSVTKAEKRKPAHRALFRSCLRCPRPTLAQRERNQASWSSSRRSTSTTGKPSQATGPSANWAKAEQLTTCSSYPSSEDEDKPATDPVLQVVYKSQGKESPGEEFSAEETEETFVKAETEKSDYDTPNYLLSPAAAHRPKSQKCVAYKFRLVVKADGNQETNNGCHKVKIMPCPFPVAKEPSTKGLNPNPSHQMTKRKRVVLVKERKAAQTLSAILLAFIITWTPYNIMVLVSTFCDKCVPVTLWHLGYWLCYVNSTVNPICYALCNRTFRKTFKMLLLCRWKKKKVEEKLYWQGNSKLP

Question: For NC(=O)C1(N2CCCCC2)CCN(C2CC(=O)N(Cc3ccc(N4CCCC4=O)cc3)C2=O)CC1 (stereo unspecified), which inhibition is on record?
Answer: -5.49%

Question: For C[C@@H](CN1CCC[C@H]1CN1C(N)=NC[C@@H]1Cc1ccccc1)N1C[C@@H](Cc2ccccc2)N(CCCC2CCCC2)C1=N, which inhibition is on record?
Answer: 28.9% (active)

Question: Which inhibition does the source give for O=C(Cc1ccc(S(=O)(=O)N2CCOCC2)s1)N1CCN(c2ccc(C(F)(F)F)cc2[N+](=O)[O-])CC1 here?
Answer: 17.4%

Question: CC(C)(C)NCc1cc(Br)ccc1OC1CCCC1 was tested. Which inhibition did it give?
Answer: -2.57%

Question: For O=C(NCc1ccccc1)C1=C[C@H](C2CC2)C[C@H](OCc2ccc(CO)cc2)O1, which inhibition is on record?
Answer: 8.59%

Question: COc1ccc(CNC(=O)COc2cccnc2[N+](=O)[O-])cc1 was tested. Which inhibition did it give?
Answer: 8.36%

Question: How did the inhibition turn out when CC(=O)c1c(C)[nH]c(C(=O)COC(=O)c2cccc(S(=O)(=O)N(C)c3ccccc3)c2)c1C was run?
Answer: 74.2% (active)

Question: Which inhibition does the source give for COc1c(O)ccc2c1CN1CCc3cc4c(cc3C1C2)OCO4 (stereo unspecified) here?
Answer: 4.81%

Question: For Cc1cc(CN(C)C(=O)c2cc(COc3ccc(C)c(C)c3)on2)n[nH]1, which inhibition is on record?
Answer: -7.18%

Question: NC1=NC(=O)S/C1=C\c1ccc(O)cc1 was tested. Which inhibition did it give?
Answer: -0.48%

Question: O=c1cc(CN2CCCCCCC2)c2c(ccc3ccccc32)o1 was tested. Which inhibition did it give?
Answer: 1.52%

Question: CC(C)NS(=O)(=O)c1ccc(OCC(=O)NC2CCCCCC2)cc1 was tested. Which inhibition did it give?
Answer: 1.3%

Question: Which inhibition does the source give for COc1cccc(/C=C2\SC(=N)N(c3ccc(F)cc3)C2=O)c1 here?
Answer: 11%

Question: Which inhibition does the source give for CC(C[N+](C)(C)C)OC(N)=O (stereo unspecified) here?
Answer: 74.8% (active)

Question: For O=S(=O)(NCCc1ccc(Cl)cc1)c1cccs1, which inhibition is on record?
Answer: 2.77%

Question: With CC(CN1CCCCC1)c1ccccc1 (stereo unspecified) as the compound, how does the inhibition read?
Answer: 2.28%

Question: CCCCCC1CCC(c2nnc(SCC(C)=O)o2)CC1 (stereo unspecified) was tested. Which inhibition did it give?
Answer: -0.26%

Question: COc1ccccc1NC(=S)N1CCC(NC(=O)C23CC4CC(CC(C4)C2)C3)CC1 was tested. Which inhibition did it give?
Answer: 6.64%

Question: With CC1CC(NC(=O)/C(C#N)=C/c2ccc[nH]2)CC(C)(C)C1 (stereo unspecified) as the compound, how does the inhibition read?
Answer: 1.56%

Question: How did the inhibition turn out when CCN1CCC2(CC1)N=C(c1ccc(F)cc1)C(=S)N2C(=O)c1ccc(C)cc1 was run?
Answer: 69.5% (active)

Question: How did the inhibition turn out when COc1ccc2c(c1)[C@H]1[C@H](CO2)[C@H](c2ccccc2)[C@]2(C)C(=O)Nc3cc(F)c(F)cc3C(=O)N12 was run?
Answer: 11.7%

Question: How did the inhibition turn out when CCCCN(C)Cc1c(C)[nH]c2ccc(Cl)cc2c1=O was run?
Answer: -2.11%

Question: With COc1cccc(CNC(=O)CCC2CCCN(C(=O)c3ccoc3C)C2)c1 (stereo unspecified) as the compound, how does the inhibition read?
Answer: 12.6%

Question: CCC(C(=O)Nc1ccc(C(C)C)cc1)c1ccccc1 (stereo unspecified) was tested. Which inhibition did it give?
Answer: 19.2%

Question: Which inhibition does the source give for Clc1ccc(C[n+]2cc(-c3ccc(Cl)cc3)n3c2CCC3)cc1 here?
Answer: 32.4% (active)

Question: O=C(OCc1nnc(-c2ccccc2)o1)c1cc(=O)[nH]c2ccccc12 was tested. Which inhibition did it give?
Answer: 6.31%

Question: COc1ccc(-n2nnc3c(=O)n(CC(=O)OCc4ccccc4)cnc32)cc1 was tested. Which inhibition did it give?
Answer: 4.49%

Question: Which inhibition does the source give for O=C1NC[C@@H](Cc2ccc(O)cc2)N(CCc2cccc(F)c2)C1=O here?
Answer: 10.1%

Question: How did the inhibition turn out when COc1ccc(CCNC2=C(Cl)C(=O)N(Cc3ccccc3)C2=O)cc1OC was run?
Answer: 31.8% (active)

Question: With Cc1cc2oc3ccc(NCCC4CCCN4C)cc3c(=O)c2cc1C (stereo unspecified) as the compound, how does the inhibition read?
Answer: 9.19%

Question: How did the inhibition turn out when CN1CCC[C@@H]1CCO[C@](C)(c1ccccc1)c1ccc(Cl)cc1 was run?
Answer: 98.5% (active)

Question: For CCCCCC(O)(CCN1CCCCC1)c1ccccc1 (stereo unspecified), which inhibition is on record?
Answer: 98.2% (active)

Question: How did the inhibition turn out when CCC(C)C(NC(=O)C1CCC(=O)N1C(=O)OCc1ccccc1)C(=O)NC(C(=O)N1CCCC1C(N)=O)C(C)CC (stereo unspecified) was run?
Answer: 5.74%

Question: With CN(C)CCNC(=O)c1ccc(Cl)c2cc3ccccc3nc12 as the compound, how does the inhibition read?
Answer: 0.61%

Question: With Cc1nnc(SCCCCSc2nnc(C)c(=O)[nH]2)[nH]c1=O as the compound, how does the inhibition read?
Answer: -7.67%

Question: With N#CC1(Nc2ccc(-c3ccc(Cl)cc3)cc2)CCCC1 as the compound, how does the inhibition read?
Answer: 16.1%

Question: Which inhibition does the source give for COc1ccc(C(=O)Cn2nnc(-c3ccc(N4CCOCC4)cc3)n2)cc1OC here?
Answer: 16.5%

Question: With CN(C)C1CN(Cc2cn(Cc3ccccc3)nn2)S(=O)(=O)C1 (stereo unspecified) as the compound, how does the inhibition read?
Answer: 0.6%

Question: For CC(NC(=O)c1ccc(Cl)cc1)C(=O)N1CCCCC1 (stereo unspecified), which inhibition is on record?
Answer: -2.56%

Question: Which inhibition does the source give for O=C(Nc1ccc(Cl)cn1)c1cnn2cccnc12 here?
Answer: -6.64%

Question: With O=C(Nc1ccc(OC(F)(F)F)cc1)c1ccc2c(c1)no[n+]2[O-] as the compound, how does the inhibition read?
Answer: 28.2% (active)

Question: CCCCCCCCCCOC(=O)Cn1c(COc2cccc(OC)c2)[n+](C)c2ccccc21 was tested. Which inhibition did it give?
Answer: 31% (active)

Question: With CCCCCc1c(-c2cccc(Br)c2)ncn1CCc1ccccc1OC as the compound, how does the inhibition read?
Answer: -1.26%

Question: Which inhibition does the source give for O=C(Cc1ccc(Cl)cc1)NC(=S)Nc1ccccc1O here?
Answer: 64.5% (active)

Question: For CCN(CC)S(=O)(=O)c1ccc2nc(CSc3nnnn3-c3ccc(O)cc3)[nH]c2c1, which inhibition is on record?
Answer: 10.1%

Question: For CCOC(=O)c1nc(-c2ccc3c(c2)OCO3)[nH]c1C, which inhibition is on record?
Answer: 3.11%

Question: With CCCCOC(=O)c1ccc(NC(c2ccc(C)cc2)P(=O)(OC)OC)cc1 (stereo unspecified) as the compound, how does the inhibition read?
Answer: 8.39%

Question: How did the inhibition turn out when CN(CC(=O)Nc1cccc(F)c1)C(=O)C1=COCCO1 was run?
Answer: 11.4%

Question: With CCOc1ccc(-n2c(SCC(=O)NC3CCS(=O)(=O)C3)nnc2-c2cccnc2)cc1 (stereo unspecified) as the compound, how does the inhibition read?
Answer: 0.02%

Question: CC1OC2C(OC1C)N(S(C)(=O)=O)CCN2S(C)(=O)=O (stereo unspecified) was tested. Which inhibition did it give?
Answer: -2.68%

Question: CC(C)S(=O)(=O)c1csc(NC(=O)Nc2ccc(Cl)cc2)c1Cl was tested. Which inhibition did it give?
Answer: 37.3% (active)

Question: Which inhibition does the source give for COc1ccc(Cn2cc(CN3CCS(=O)(=O)N(Cc4ccc(-c5cccc(Cl)c5)cc4)C(C)C3=O)nn2)cc1 (stereo unspecified) here?
Answer: -2.91%

Question: For Cc1ccccc1CSc1nnc(-c2ccccn2)n1N, which inhibition is on record?
Answer: -0.16%

Question: COCCn1c(SCC(=O)Nc2cc(OC)ccc2OC)nc2c(c1=O)SC(C)C2 (stereo unspecified) was tested. Which inhibition did it give?
Answer: 3.68%

Question: CCOc1ccc(Br)cc1CSC(=N)N was tested. Which inhibition did it give?
Answer: 30.2% (active)

Question: For O=C(c1ccc(N2CCCC2=O)cc1)N1CCN(c2ccc(C(F)(F)F)cc2[N+](=O)[O-])CC1, which inhibition is on record?
Answer: 29.3% (active)

Question: For COc1ccc(NC(=O)c2sccc2SCC#N)cc1, which inhibition is on record?
Answer: 2.72%

Question: How did the inhibition turn out when CCOC(=O)C1=NN(c2ccc(Cl)cc2)/C(=C/C2=NCCc3cc(OC)c(OC)cc32)S1 was run?
Answer: -2.43%

Question: How did the inhibition turn out when CN1CCC(=NNC(=O)c2ccc(N(Cc3ccc(Cl)cc3)S(C)(=O)=O)cc2)CC1 was run?
Answer: -3.74%

Question: For COC(C[C@H](O)CC(=O)COCc1ccccc1)OC, which inhibition is on record?
Answer: 2.21%

Question: With COc1ccc(S(=O)(=O)NCCOc2ccccc2)cc1F as the compound, how does the inhibition read?
Answer: -2.02%
